About 83,000 compounds went through this panel and 20% of them were active in at least one assay; those are over-represented in the sample as a whole.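 Cells were grown in 96-well plates and exposed to the test compound at a single concentration for 48 hours; results are reported as percent growth, with values below 10 considered active.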 Active and inactive are the calls of the source.
Assays:
Test in all cases: NCI-60 one-dose screen, 48 h (100 = growth as untreated, 0 = no growth, -100 = all killed)
Conditions in all cases: 10 µM unless noted
[1] = tested on: SK-MEL-2 melanoma
[2] = tested on: EKVX NSCLC
[3] = tested on: SN12C renal
[4] = tested on: UO-31 renal
[5] = tested on: TK-10 renal
[6] = tested on: ACHN renal
[7] = tested on: CAKI-1 renal
[8] = tested on: A498 renal
[9] = tested on: MOLT-4 leukemia

Measured: growth

O=C(O)CN1C(=O)CCC1=O
inactive: [1] 118% | [2] 95.4% | [3] 102% | [4] 102% | [5] 107% | [6] 96% | [7] 102% | [8] 97.4% | [9] 114%

COc1ccc2c(c1)O/C(=C/c1ccc(OCC(=O)c3ccccc3)cc1)C2=O
active: [4] -29.2%
inactive: [1] 108% | [2] 97% | [3] 107% | [5] 115% | [6] 99.5% | [7] 103% | [8] 170% | [9] 90.3%

N#C/C(=C/C=C/c1cccc(Cl)c1)S(=O)c1ccccc1 (configuration not stated)
active: [1] -12.3% | [2] -56.3% | [3] -55.4% | [4] -65.6% | [5] -82.5% | [6] -82.6% | [7] -68.2% | [8] -69.9% | [9] -0.839%

COc1ccc(-c2csc(C3=C(O)CN(C(C)C)C3=N)n2)cc1OC
inactive: [1] 133% | [2] 94.3% | [3] 97.4% | [5] 94.4% | [6] 103% | [7] 82.1% | [8] 89.6% | [9] 87.2%
active: [4] 3.91%

N#Cc1c(-c2ccccc2)cc(-c2ccc(Nc3nc(Nc4ccc(F)cc4)nc(Nc4ccc(F)cc4)n3)cc2)nc1N
inactive: [1] 79.7% | [2] 88.9% | [3] 90.3% | [4] 90.4% | [5] 94% | [6] 107% | [7] 99.8% | [8] 91.7% | [9] 17.3%

CCOC(=O)c1c2ncccc2n2c(=O)n(-c3ccccc3C)nnc12
inactive: [1] 107% | [2] 74% | [3] 105% | [4] 73.4% | [5] 146% | [6] 92.2% | [7] 91.7% | [8] 127% | [9] 61.2%

Cc1cc(/C=C\c2ccc3ccccc3[n+]2C)c(O)c2ncccc12
active: [3] 3.73% | [6] 6.11% | [7] -0.345% | [9] 0.695%
inactive: [1] 35.9% | [2] 18.7% | [4] 16.8% | [5] 23.2% | [8] 30.5%

C[C@@]1(CCC#N)[C@H]2CC[C@@H]3[C@H]4[C@H](C(=O)/C=C/c5cccnc5)CC[C@]4(C#N)CC[C@@]3(C)[C@]2(C)CC[C@H]1C(=O)/C=C/c1cccnc1
inactive: [1] 77.7% | [2] 98.1% | [3] 65.4% | [4] 87.3% | [5] 101% | [6] 56.3% | [7] 68.7% | [8] 99% | [9] 11.7%

COc1ccc(CN2C(=O)C(Cl)=C(Nc3cccc(C(F)(F)F)c3)C2=O)cc1
inactive: [1] 81.7% | [2] 63.4% | [3] 72.8% | [4] 28.5% | [5] 88.2% | [6] 52.5% | [7] 37.4% | [8] 57.6% | [9] 11.9%

O=C(/C=C/c1ccco1)c1ccc(Nc2nc(Nc3ccc(F)cc3)nc(Nc3ccc(Cl)cc3)n2)cc1
active: [9] -99.1%
inactive: [1] 59.4% | [2] 75.5% | [3] 81.1% | [4] 85.3% | [5] 84% | [6] 89.1% | [7] 80% | [8] 30.8%

O=C(COc1ccc(/C=C2\Oc3ccccc3C2=O)cc1)Nc1nc2ccccc2s1
active: [4] -77.2% | [7] -83% | [9] -48.8%
inactive: [1] 106% | [2] 42.8% | [3] 64.4% | [5] 134% | [6] 72.7% | [8] 115%

Cn1c2c(c3ccc(Cl)c(Cl)c31)C(C#N)C1(CCNCC1)NC2=O (configuration not stated)
inactive: [1] 11.5% | [2] 46.2% | [3] 44.2% | [4] 31.7% | [5] 38.3% | [6] 26.8% | [7] 29.6% | [8] 44.9% | [9] 15.6%

CN(C)c1ccc(-c2cc(-c3ccc(Nc4nc(Nc5ccc(Cl)cc5)nc(Nc5ccc(Cl)cc5)n4)cc3)no2)cc1
inactive: [1] 31.6% | [2] 41.3% | [3] 53.8% | [4] 23.5% | [5] 48.4% | [6] 46.5% | [7] 39.7% | [8] 67.5%
active: [9] -24.7%
